Records with an inconclusive call do not appear. Entries that show only a call come without a potency. Calls of active or inactive are those of the source. Calls follow the shape of the dose curve; as a rule, active = well fitted inhibition curve with a large enough effect; inconclusive = small, poorly fitted or top-dose-only effect; inactive = no such curve, though single readings can be large or run the other way.
Experiment: qHTS for Inhibitors of the Aldehyde Dehydrogenase Family (ALDH1A2, ALDH1A3, ALDH2, ALDH3A1) (AID 2061307); also: nearly all actives have a fitted effect of over 50% in size; as to potency: test system not described further here
Details: ALDH inhibition qHTS; series mostly up to 50.3 µM
Potency is read from the fitted curve at half-maximal effect.

SMILES | Potency
CCOCCNC(=O)N1CCN(c2nc(C)cs2)CC1 | 14.1 µM (active)
CC(C)Oc1ccc(-c2nc(C(=O)Nc3ncn[nH]3)cs2)cc1 | 3.55 µM (active)
COc1cccc(-c2cnc(N3CCC(C(N)=O)CC3)s2)c1 | inactive
COc1cccc(NC(=O)c2cc3c(-c4ccc(Cl)cc4)nn(C)c3s2)c1 | inactive
CCOc1ccc(C(=O)NCc2nc(-c3ccc(Cl)cc3)no2)cc1OCC | inactive
CC1(C)c2nc(-c3ccc(F)cc3)c(Nc3ccc(F)cc3)n2CCN1C(=O)CN | inactive
C=CCn1c(Sc2ncc(C#N)cc2Cl)nnc1-c1ccccc1F | inactive
COC(=O)c1ccc(CNc2ncnc3ccccc23)cc1 | 0.708 µM (active)
Cc1cnc(CNc2nc(-c3ccccc3Cl)nc3ccccc23)cn1 | inactive
OCCNc1nc(Nc2ccccc2O)nc(N2CCCC2)n1 | inactive
CCOc1c(Cl)cc(CNc2ccc3[nH]c(=O)[nH]c3c2)cc1OC | inactive
O=Cc1ccc(N2Cc3ccccc3C2)cc1 | inactive
O=C(CCCCc1cn(-c2cc3ccc(O)cc3oc2=O)nn1)NCCOCCOCCOc1ccc(-n2ncc3c2CCCC3NC(=O)c2ccccn2)cc1 (stereo not given) | 2.82 µM (active)
NS(=O)(=O)c1ccc(Cc2cn(-c3nc(C(=O)O)cs3)c3cc(C(=O)N4CCOCC4)ccc23)cc1 | inactive
CNc1nc2c(s1)C(c1ccccc1Br)CC(=O)N2 (stereo not given) | 10.1 µM (active)
O=C(c1cccs1)c1no[n+]([O-])c1C(=O)c1cccs1 | 1.59 µM (active)
Cc1ccc(CNC(=O)c2cc(=O)c3cc(C)ccc3o2)cc1 | inactive
COc1cccc(N2CCN(C(=O)c3ccc4c(c3)N(C)C3CCCCCN3C4=O)CC2)c1 (stereo not given) | inactive
O=C(CN1CCC(CCc2ccccc2)CC1)Nc1ccccc1 | 15.8 µM (active)
COc1ccc(-n2nnc(-c3nc(-c4cccs4)no3)c2N)cc1OC | inactive

SMILES | Potency
CC(NC(=O)c1ccco1)c1nc(-c2ccccc2)no1 (stereo not given) | inactive
N#Cc1cccc(-c2ccc3nc(-c4ccccc4)cn3c2)c1 | inactive
O=C(Nc1ccncc1)c1cccs1 | inactive
O=C(Nc1ccccn1)c1cccs1 | inactive
N#Cc1nc(-c2ccc(F)cc2)oc1N1CCN(C(=O)c2ccccc2F)CC1 | inactive
CN1CCN(CC(=O)N2c3ccc(S(=O)(=O)NCCNC(=O)OC(C)(C)C)cc3C(=O)Nc3cccnc32)CC1 | inactive
COc1ccc(OC)c(NC(=O)c2cc3cccc(OC)c3oc2=O)c1 | inactive
Cc1cc(SCc2sc(-c3ccc(F)cc3)nc2C)ccc1OCC(=O)O | inactive
COc1ccccc1Nc1ccc2c(O)cc(S(=O)(=O)O)cc2c1 | 31.6 µM (active)
NCC(=O)Nc1ccc2c(c1)Oc1cc(NC(=O)CN)ccc1C21OC(=O)c2ccccc21 | inactive
CCOc1ccc(NC(=O)c2ccc(NC(=O)CN3C(=O)N(C)C4(CCCCC4)C3=O)cc2)cc1 | 7.08 µM (active)
Nc1nc2c(s1)C(c1ccccc1)CC(=O)N2 (stereo not given) | 11.3 µM (active)
Fc1ccc(CN2CCC(N(CCc3ccccc3)Cc3ccccc3)CC2)cc1 | inactive
CC(C)C(=O)OCc1ccc(-c2nn(Cc3ccccc3)c3ccccc23)o1 | inactive
O=C(Nc1nc2ccccc2c(=O)s1)c1ccc(F)cc1Cl | inactive
NCC(=O)Nc1cc(O)cc(-c2nn3c(=O)cc(N4CCNCC4)nc3s2)c1 | inactive
COc1ccc(-c2cc(=O)n(-c3nc(C(=O)O)cs3)[nH]2)cc1 | inactive
COc1cc(O)c(C(CC(=O)N2CC(C)CC(C)C2)c2cccc(OC(C)C)c2)c(OC)c1 (stereo not given) | 12.7 µM (active)
Cc1c2c(=O)n(-c3ccccc3)[nH]c2cc(=O)n1CCCN1CCOCC1 | inactive
CCOc1ccc(CCNC(=O)c2cc3occc3[nH]2)cc1OCC | inactive
